“And” between values parts separate entries of the source, which are not always exact repeats. Identical values can stand only once. Records with an inconclusive call do not appear. A number with no mark means an inactive call. The source made the active and inactive calls. Calls follow the shape of the full dose curve.
Assay: qHTS assay to identify small molecule agonists of the NFkB signaling pathway - cell viability counter screen (AID 1159515); also: nearly all actives have a fitted effect of over 55% in size
Settings: NFkB-bla ME-180 viability, CellTiter-Glo luminescence, 5 h; series mostly up to 61 µM; activity, negative = cytotoxic: at the top concentration
Description: National Center for Advancing Translational Sciences [NCATS]
NIH Chemical Genomics Center [NCGC]
U.S. Environmental Protection Agency [EPA]
National Institutes of Environmental Health Sciences [NIEHS]
National Toxicology Program [NTP]
U.S. Food and Drug Administration [FDA]
Transcription factors and their stimulated target gene expression play pivotal roles across many cellular processes including responses to environmental stimuli. Proper regulation of associated pathways is critical to maintain cell health and function. Constitutive activation of transcription factor pathways has been implicated in tumors as it may block cellular functions such as apoptosis and lead to invasion and metastasis. One important transcription factor that stimulates gene expression in response to cytokines, UV radiation, and other stimuli is nuclear factor-kappa B (NFkB). To measure activation of the NFkB pathway, the CellSensor NFkB-bla ME-180 cell line (Life Technologies, Carlsbad, CA) that stably expresses beta-lactamase reporter gene under the regulation of a NF-kB response element was used. This assay allows measurement of the NFkB pathway activity induced by compounds in a ME-180 cell line. This system quantitates NF-kB activity using a FRET-based assay system where beta-lactamase expression disrupts FRET, allowing for fluorescent measurement of activity. This cell line has been used to screen the Tox21 10K compound library and to identify compounds that induce the NFkB pathway activity. The cytotoxicity of the Tox21 compound library against the NFkB-bla ME-180 cell line was tested in parallel by measuring cell viability using the CellTiter-Glo assay in the same wells.
Tox21 Assay Protocol Summary:
NFkB-bla ME-180 cells were dispensed at 2,000 cells/6 uL of assay medium per well into black wall/clear-bottom 1536-well plates using a Multidrop Combi (ThermoFisher Scientific, Waltham, MA) dispenser. After the assay plates were incubated at 37 C and 5% CO2 for an overnight, 23 nL of compounds dissolved in DMSO, positive controls or DMSO only was transferred to the assay plate by a Pintool station (Kalypsys, San Diego, CA). The assay plates were incubated at 37 C and 5% CO2 for 5 hr. One uL of LiveBLAzer B/G FRET substrate (Life Technologies) was added using a Flying Reagent Dispenser (Aurora Discovery, San Diego, CA) and the plates were incubated at room temperature for 1.5 hr. Fluorescence intensity (405 nm excitation, 460 nm and 530 nm emissions) was measured using an Envision plate reader (PerkinElmer, Shelton, CT). For cytotoxicity, 3 ul/well of CellTiter-Glo reagent was added into the assay plates using an FRD. After 30 min incubation at room temperature, the luminescence intensity was measured using a ViewLux plate reader (PerkinElmer).
% is scaled to controls: 0 for no effect and ±100 for the full control effect; potency is read from the fitted curve at half-maximal effect.

Compound | activity, negative = cytotoxic | Potency
O=C1NC(=O)C(=O)C(=O)N1 | 9.69% [at 78.8 µM] | –
CCCN(CCC)c1c([N+](=O)[O-])cc(C(C)C)cc1[N+](=O)[O-] | – | inactive
C=CCOCC1CO1 (stereo not given) | 1.3% | –
O=C(N[C@H]1CN2CCC1CC2)c1ccc2c(c1)OCCO2 | 6.06% | –
CON(C)C(=O)Nc1ccc(Cl)cc1 | 18.9% | –
CC(C)(c1ccccc1)c1cc(-n2nc3ccccc3n2)c(O)c(C(C)(C)c2ccccc2)c1 | -1.64% | –
CCCCNC(=O)OCC#CI | – | inactive
COC1=CC(=O)O[C@@H](/C=C/c2ccc3c(c2)OCO3)C1 | -4.6% | –
COC(=O)C1(O)c2ccccc2-c2ccccc21 | -1.78% | –
CCCC[P+](CC)(CCCC)CCCC (tested in a mixture with another compound) | -0.976% [at 78.8 µM] | –
O=C(NC(=O)c1cc(F)c(F)cc1Cl)Nc1cc(F)ccc1N1CCC(C(=O)O)CC1 | -3.85% | –
CC(Cc1ccccc1)NCc1ccccc1Cl (stereo not given) | -1.52% | –
CCCC[N+](CCCC)(CCCC)CCCC | -2.03% | –
COc1ccc(C(=O)c2c(C)n(CCN3CCOCC3)c3ccccc23)cc1 | 0.259% | –
C#CC(O)(C=CCl)CC (stereo not given) | 8.11% | –
Cc1nc2ccccc2c(=O)n1-c1ccccc1Cl | -0.519% | –
N#CC(C#N)=C(C#N)C#N | -0.321% [at 78.8 µM] | –
ClCc1ccccc1Cl | 0.492% [at 78.8 µM] | –
CCNC(=O)NC(=O)/C(C#N)=N/OC | -10.6% | –
CCCCCCCCn1sccc1=O | – | 49.1 µM (active) and 3.63 µM (active)

Compound | activity, negative = cytotoxic | Potency
CC(C)(C)NCC(O)c1cc(Cl)c(N)c(C(F)(F)F)c1 (stereo not given) | 11.5% | –
O=C(N/N=C/c1ccc([N+](=O)[O-])o1)c1cc([N+](=O)[O-])cc([N+](=O)[O-])c1O | 8.57% | –
N#CC1(N=NC2(C#N)CCCCC2)CCCCC1 | -15.6% | –
O=C(O)c1ccc(=O)[nH]c1 | 8.35% | –
CCC(C)(C)c1ccc(O)c(C(C)(C)CC)c1 | – | 21.6 µM (active) and 21.9 µM (active)
CC(C)c1ccc(NC(=O)N(C)C)cc1 | -7.29% | –
O=C(CCl)CCl | – | inactive
C=CCc1ccccc1O | 1% | –
C=CC(=O)NC(C)(C)CC(C)=O | 1.07% | –
O=[N+]([O-])c1cc(Cl)c(Cl)cc1Cl | -4.44% | –
CCCCCl | -0.945% [at 78.8 µM] | –
CCOP(=O)(O)C(N)=O | 0.755% | –
CCOc1cccc(C2(N3CCN(c4ccccc4)CC3)CCC(C)CC2)c1 (stereo not given) | 8.88% | –
CC1(C)CC(=O)CC(C)(C)N1[O] | -6.14% | –
[Cl-].[Cl-].[Hg+2] | – | 3.45 µM (active) and 49 µM (active)
O=CC=O | 5.48% [at 78.8 µM] | –
CC(O)CN1CCN(CC(=O)[O-])CCN(CC(=O)[O-])CCN(CC(=O)[O-])CC1.[Gd+3] (stereo not given) | 0.377% | –
O=[N+]([O-])/C=C/c1ccccc1 | – | 44.4 µM (active) and 54.9 µM (active)
NP(N)(=O)NC(=O)c1ccc(F)cc1 | 3.1% | –
N#CC(C#N)=Cc1ccc(O)c(O)c1 | 19.3% | –
